In assay [1] the target is Progesterone receptor (Homo sapiens) (UniProt P06401). Nature of the assay: qHTS assay to identify small molecule agonists of the progesterone receptor (PR) signaling pathway (AID 1346784; calls by dose curve; also: nearly all actives have a fitted effect of over 30% in size). The method in brief: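 Seed PR-UAS-bla HEK 293T cells (2% charcoal-stripped FBS), incubate 6 hr at 37C; add compounds in DMSO, 16 hr at 37C; add LiveBLAzer B/G substrate, 2 hr RT; read fluorescence intensity.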
(Quantitative high-throughput screening tests each substance at several concentrations.)

Assay [2] can be described thus: qHTS assay to identify small molecule antagonists of the TGF-beta/Smad signaling pathway - cell viability counter screen (AID 1346824). Also: nearly all actives have a fitted effect of over 50% in size. The method in brief: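 SBE-bla HEK 293T cells were plated overnight at 37 C, then given compounds in DMSO plus TGF-beta1 (added as 0.25 ng/mL solution) for 5 hr. After the bla read, CellTiter-Glo was added to the same wells and luminescence read after 30 min at room temperature.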

A short description of assay [3]: qHTS assay to identify small molecule agonists of the TGF-beta/Smad signaling pathway - cell viability counter screen (AID 1346829). Also: top concentration of the series differs between compounds; nearly all actives have a fitted effect of over 45% in size. The method in brief:
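Same-well cytotoxicity: CellTiter-Glo added after the 2 hr room-temperature beta-lactamase substrate step, luminescence measured 30 min later; cells had 5 hr of compound at 37 C.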

The nature of assay [4]: qHTS assay to identify small molecule agonists of the TGF-beta/Smad signaling pathway (AID 1346859; active = well fitted activation curve with a large enough effect in the signal ratio in the repeat runs, not every such curve was filed as active; the % refers to the signal ratio; also: series mostly up to about 77 µM). The method in brief:
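Beta-lactamase reporter activity downstream of Smad binding elements was measured in stably transfected HEK 293T cells; compounds were incubated for 5 hr, substrate for 2 hr at room temperature.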

In assay [5] the target is Thyrotropin-releasing hormone receptor (Homo sapiens) (UniProt P34981). Briefly: qHTS assay to identify small molecule antagonists of the thyrotropin-releasing hormone receptor (TRHR) signaling pathway (AID 1346877; active = well fitted inhibition curve with a large enough effect in the repeat runs, not every such curve was filed as active; also: series mostly up to about 51 µM). The method in brief: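 TRHR-expressing HEK293 cells were seeded, cultured 18 h at 37 °C, then loaded with calcium dye for 2 h. Compounds were pre-incubated 5 min at room temperature before 1 nM TRH (final) was added, and kinetic fluorescence was recorded for 3 min.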

Assay [6] shares this target. Nature of the assay: qHTS assay to identify small molecule agonists of the thyrotropin-releasing hormone receptor (TRHR) signaling pathway (AID 1346891; calls by dose curve; also: series mostly up to about 58 µM). The essentials:
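Overnight-plated (18 h, 37 °C, 5% CO2) TRHR-Hek293 cells; 2 h calcium dye at 37 °C; compound in DMSO; 3-min kinetic fluorescence read.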

Assay [7] is described as follows: Human pregnane X receptor (PXR) small molecule agonists, qHTS cell viability counter screen (AID 1346977). Also: nearly all actives have a fitted effect of over 50% in size. The method in brief: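 After a 5hr pre-incubation, PXR-Luc HepG2 cells received compounds plus positive control in DMSO and were kept 24hr at 37C. Cell viability was quantified by fluorescence from CellTiter-Fluor added for the final hour.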
Assay [8] can be described thus: Caspase-3/7 induction in HepG2 cells by small molecules, qHTS assay (AID 1346978). Also: nearly all actives have a fitted effect of over 15% in size. The essentials:
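Wild-type HepG2 cells (2,000/well) were settled 5 h at 37 C, 5% CO2, then exposed to compounds in DMSO for 17 h. Caspase-3/7 activity was read by luminescence 30 min after adding Caspase-Glo 3/7 reagent at room temperature.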

A short description of assay [9]: Caspase-3/7 induction in CHO-K1 cells by small molecules, qHTS cell viability counter screen (AID 1346979). Also: nearly all actives have a fitted effect of over 35% in size. The method in brief: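 Multiplexed with Caspase-Glo 3/7 in CHO-K1 cells, this counter screen added CellTiter-Fluor after 16hr of compound exposure and recorded fluorescence 1hr later.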
The nature of assay [10]: Caspase-3/7 induction in CHO-K1 cells by small molecules, qHTS assay (AID 1346980). Also: nearly all actives have a fitted effect of over 15% in size. The method in brief:
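Wild-type cells were seeded at 1,500 per well and settled 5 hr at 37 C, 5% CO2, then exposed to DMSO-dissolved compounds for 17 hr. Caspase-Glo 3/7 reagent was added, and luminescence was read after 30min at room temperature.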

A short description of assay [11]: Caspase-3/7 induction in HepG2 cells by small molecules, qHTS cell viability counter screen (AID 1346981). Also: series mostly up to about 92 µM; nearly all actives have a fitted effect of over 30% in size. The method in brief:
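Wild-type HepG2 cells (2,000/well) were allowed to settle for 5 hr at 37 C, 5% CO2, then dosed with compounds in DMSO by pin transfer. After 16 hr at 37 C, CellTiter-Fluor was added and fluorescence read 1 hr later.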

The target in assay [12] is Nuclear receptor subfamily 1 group I member 2 (Homo sapiens) (UniProt O75469). Nature of the assay: Human pregnane X receptor (PXR) small molecule agonists, qHTS assay (AID 1346982). Also: nearly all actives have a fitted effect of over 35% in size. Also: potency is read from the fitted curve at half-maximal effect. The method in brief: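 PXR-Luc HepG2 cells (CYP3A4 promoter-driven luciferase) were seeded in medium with 5% charcoal-stripped FBS, left 5 hr at 37 C, then exposed to compounds in DMSO for 24 hr. Luminescence was read after ONE-Glo addition.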

Assay [13] addresses Acetylcholinesterase (Homo sapiens) (UniProt P22303). Briefly: Acetylcholinesterase (AChE) small molecule antagonists: colormetric cell-based qHTS assay (AID 1347395; calls by dose curve; also: nearly all actives have a fitted effect of over 30% in size; also: potency is read from the fitted curve at half-maximal effect). The essentials:
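In this cell-based qHTS, attached SH-SY5Y cells were treated with test chemicals for 30 min, after which acetylthiocholine hydrolysis was followed by DTNB colour development over 90 min at 37 C.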

Assay [14] is described as follows: qHTS assay to identify small molecule antagonists of the progesterone receptor (PR) signaling pathway - cell viability counter screen (AID 1346798). Also: nearly all actives have a fitted effect of over 50% in size. Also: potency is read from the fitted curve at half-maximal effect. The method in brief: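 Measures cytotoxicity in parallel with the PR antagonist reporter read: HEK293T PR-UAS-bla cells get compound and R5020 for 16 hr, and remaining viable cells are quantified by CellTiter-Glo luminescence.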

For assay [15], the target named is Acetylcholinesterase (Homo sapiens) (UniProt P22303). Nature of the assay: Acetylcholinesterase (AChE) small molecule antagonists: enzyme-based qHTS assay (AID 1347397; calls by dose curve; also: nearly all actives have a fitted effect of over 55% in size). The following applies: Potency: AChE enzyme activity inhibition. The essentials: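 Recombinant human AChE, dispensed at 50 mU/mL, was preincubated with Tox21 10K compounds or DMSO vehicle for 30 min at room temperature. DTNB plus acetylthiocholine was then added, and thiocholine was measured colorimetrically after a further 10 min.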

A number with no mark means an inactive call. Results filed as inconclusive are left out. Calls of active or inactive are those of the source. Unless noted, calls follow the shape of the dose curve; as a rule, active = well fitted curve in the direction sought with a large enough effect in the repeat runs; inconclusive = weak or mixed curves; inactive = no such curve, though single readings can be large; an effect the other way counts as inactive or inconclusive.

The results in this text go back to PubChem BioAssay (Tox21).

Chain of Progesterone receptor (Homo sapiens) (P06401 whole entry, looked up): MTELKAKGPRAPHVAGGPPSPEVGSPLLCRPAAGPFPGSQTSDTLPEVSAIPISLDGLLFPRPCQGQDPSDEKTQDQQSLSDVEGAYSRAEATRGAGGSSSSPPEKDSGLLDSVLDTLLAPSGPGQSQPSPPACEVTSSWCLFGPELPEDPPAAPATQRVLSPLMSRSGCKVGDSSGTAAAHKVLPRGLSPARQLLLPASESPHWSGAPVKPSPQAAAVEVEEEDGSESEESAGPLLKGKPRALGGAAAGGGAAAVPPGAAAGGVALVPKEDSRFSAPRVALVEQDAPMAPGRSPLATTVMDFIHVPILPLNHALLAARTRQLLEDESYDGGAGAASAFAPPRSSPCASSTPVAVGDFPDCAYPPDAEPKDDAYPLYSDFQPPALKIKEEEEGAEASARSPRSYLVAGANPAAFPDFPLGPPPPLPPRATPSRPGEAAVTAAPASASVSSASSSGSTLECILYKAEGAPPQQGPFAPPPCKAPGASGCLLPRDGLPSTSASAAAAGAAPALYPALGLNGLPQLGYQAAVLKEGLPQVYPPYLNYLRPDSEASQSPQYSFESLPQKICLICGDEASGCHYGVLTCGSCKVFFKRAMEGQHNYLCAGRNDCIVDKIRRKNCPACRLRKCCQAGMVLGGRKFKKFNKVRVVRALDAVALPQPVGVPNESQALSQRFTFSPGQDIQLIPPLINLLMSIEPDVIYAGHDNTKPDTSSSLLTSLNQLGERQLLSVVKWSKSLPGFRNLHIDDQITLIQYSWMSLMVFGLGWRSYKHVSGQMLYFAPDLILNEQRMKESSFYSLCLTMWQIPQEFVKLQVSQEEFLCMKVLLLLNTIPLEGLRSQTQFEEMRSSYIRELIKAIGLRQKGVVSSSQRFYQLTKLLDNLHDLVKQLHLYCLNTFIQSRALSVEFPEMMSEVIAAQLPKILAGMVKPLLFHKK
Chain of Nuclear receptor subfamily 1 group I member 2 (Homo sapiens) (O75469 whole entry, looked up): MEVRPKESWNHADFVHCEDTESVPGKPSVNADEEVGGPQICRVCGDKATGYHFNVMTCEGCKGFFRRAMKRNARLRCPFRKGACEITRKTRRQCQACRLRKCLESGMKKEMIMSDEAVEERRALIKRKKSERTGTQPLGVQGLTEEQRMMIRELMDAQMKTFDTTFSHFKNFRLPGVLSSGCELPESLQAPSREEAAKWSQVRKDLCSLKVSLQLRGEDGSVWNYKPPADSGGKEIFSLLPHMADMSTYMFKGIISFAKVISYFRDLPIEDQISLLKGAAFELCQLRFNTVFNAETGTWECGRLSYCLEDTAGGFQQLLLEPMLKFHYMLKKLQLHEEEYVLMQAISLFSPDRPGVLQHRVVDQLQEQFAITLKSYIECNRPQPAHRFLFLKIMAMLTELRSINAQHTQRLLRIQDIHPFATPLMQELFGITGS
Chain of Acetylcholinesterase (Homo sapiens) (P22303 whole entry, looked up): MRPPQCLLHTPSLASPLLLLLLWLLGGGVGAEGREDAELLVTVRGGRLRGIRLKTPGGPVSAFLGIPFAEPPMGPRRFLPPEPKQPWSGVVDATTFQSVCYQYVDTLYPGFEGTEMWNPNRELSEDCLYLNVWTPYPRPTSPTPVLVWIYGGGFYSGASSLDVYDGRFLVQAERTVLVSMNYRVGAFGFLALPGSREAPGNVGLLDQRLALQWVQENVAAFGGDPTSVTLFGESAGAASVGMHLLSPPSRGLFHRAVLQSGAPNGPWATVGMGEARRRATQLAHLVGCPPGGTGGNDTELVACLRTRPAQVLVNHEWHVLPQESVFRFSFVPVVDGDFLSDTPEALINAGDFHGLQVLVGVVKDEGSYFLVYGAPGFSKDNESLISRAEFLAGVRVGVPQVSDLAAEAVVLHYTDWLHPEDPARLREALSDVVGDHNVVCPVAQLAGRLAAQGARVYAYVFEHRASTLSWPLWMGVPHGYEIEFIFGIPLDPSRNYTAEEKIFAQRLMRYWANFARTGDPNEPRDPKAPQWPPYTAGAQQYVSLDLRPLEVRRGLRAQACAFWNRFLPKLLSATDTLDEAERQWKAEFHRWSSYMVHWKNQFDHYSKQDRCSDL
Chain of Thyrotropin-releasing hormone receptor (Homo sapiens) (P34981 whole entry, looked up): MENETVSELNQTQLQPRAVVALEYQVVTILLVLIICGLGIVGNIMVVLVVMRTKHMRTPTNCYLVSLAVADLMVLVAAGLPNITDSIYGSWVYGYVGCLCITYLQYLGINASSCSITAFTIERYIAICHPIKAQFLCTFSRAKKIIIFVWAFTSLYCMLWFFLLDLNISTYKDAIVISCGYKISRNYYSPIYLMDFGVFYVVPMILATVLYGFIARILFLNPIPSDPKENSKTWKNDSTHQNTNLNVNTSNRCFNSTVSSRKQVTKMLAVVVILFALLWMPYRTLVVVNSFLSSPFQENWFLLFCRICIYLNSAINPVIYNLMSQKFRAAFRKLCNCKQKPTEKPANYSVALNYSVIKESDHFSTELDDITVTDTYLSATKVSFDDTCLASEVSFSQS

As to `CC1(C)C(=O)NC(=O)NC1=O`, the Potency result in [1], in assay [2], in assay [7], in assay [8], in assay [9] and in assay [10] was “inactive” each time. In addition, the Potency result in assay [11], in assay [12] and in assay [13] was “inactive” in each case. For the same molecule, the outcome in assay [3], in assay [4], in [5] and in assay [6] was inactive.

Consider `CCN(CC)c1nc(C)cc(OP(=S)(OC)OC)n1`, for which the Potency entry in assay [1], in assay [14], in assay [2], in assay [7], in assay [8] and in assay [10] was “inactive” in each case. In addition, the Potency result in assay [11], in [12] and in assay [15] was “inactive” each time. For the same molecule, the outcome in assay [4], in [5] and in assay [6] was inactive.

Consider `CC(C)(C)C(=O)C(Oc1ccc(Cl)cc1)n1cncn1` (stereo not given), for which the Potency entry in assay [1], in [2], in assay [7], in [8], in [9] and in assay [10] was “inactive” throughout. The Potency result in [11], in [13] and in assay [15] was “inactive” throughout. The molecule was called inactive in assay [3], in assay [4], in assay [5] and in assay [6]. Further, the Potency in assay [12] is 27.3 µM (active).

As for `CCOP(=S)(OCC)Oc1cc(-c2ccccc2)on1`, the Potency result in [1], in assay [14], in assay [7], in assay [8], in [9] and in assay [10] was “inactive” in each case. In assay [11], the Potency result was “inactive”. The result in assay [3], in assay [4], in assay [5] and in assay [6] was inactive. The Potency in assay [12] was 24.3 µM (active); in assay [13] it was 63.3 µM (active).

Consider `CC(Oc1ccc(Oc2ncc(C(F)(F)F)cc2Cl)cc1)C(=O)O` (stereo not given), for which the Potency entry in assay [1], in assay [7], in [8], in assay [9], in [10] and in assay [11] was “inactive” in each case. The Potency result in assay [12], in assay [13] and in assay [15] was “inactive” each time. Besides, the Potency in [14] is 7.7 µM (active). Besides, the outcome in assay [3] and in assay [4] was inactive.

Regarding `CNC(=O)N(C)c1nc2ccccc2s1`, the Potency result in assay [1], in assay [14], in assay [7], in [8], in [9] and in assay [10] was “inactive” in each case. Besides, the Potency result in assay [11], in assay [13] and in assay [15] was “inactive” throughout. Further, the molecule was called inactive in assay [3], in assay [4], in assay [5] and in assay [6]. The Potency in assay [12] is 30.6 µM (active).

Take `CCC(C)(C)c1cc(-n2nc3ccccc3n2)c(O)c(C(C)(C)CC)c1`: the Potency result in assay [14], in assay [2], in assay [7], in assay [8], in assay [9] and in assay [10] was “inactive” in each case. Besides, the Potency entry in [11], in assay [13] and in assay [15] was “inactive” in each case. Further, the molecule was called inactive in [3] and in assay [4]. For the same molecule, the Potency in assay [12] was 69.6 µM (active).
